Test results as given in PubChem BioAssay AID720504 (National Center for Advancing Translational Sciences (NCATS), 2013).
The campaign covered roughly 360,000 compounds. About 10,000 (2.8%) were called active. Roughly 4% stayed inconclusive and do not appear here. This excerpt belongs to a sample that is enriched for actives. Values without a mark were called inactive. Calls follow the shape of the dose curve; as a rule, active = well fitted inhibition curve with a large enough effect; inconclusive = small, poorly fitted or top-dose-only effect; inactive = flat fitted curve, though single readings scatter.

Each molecule was assayed against Serine/threonine-protein kinase PLK1 (Homo sapiens) (UniProt P53350) (assay: qHTS for Inhibitors of PLK1-PDB (polo-like kinase 1 - polo-box domain): Primary Screen). Details: Plk1 PBD binding of FITC phosphopeptide, fluorescence polarization.
Serine/threonine-protein kinase PLK1 (Homo sapiens), sequence (P53350 whole entry, looked up, the tested form may be a part): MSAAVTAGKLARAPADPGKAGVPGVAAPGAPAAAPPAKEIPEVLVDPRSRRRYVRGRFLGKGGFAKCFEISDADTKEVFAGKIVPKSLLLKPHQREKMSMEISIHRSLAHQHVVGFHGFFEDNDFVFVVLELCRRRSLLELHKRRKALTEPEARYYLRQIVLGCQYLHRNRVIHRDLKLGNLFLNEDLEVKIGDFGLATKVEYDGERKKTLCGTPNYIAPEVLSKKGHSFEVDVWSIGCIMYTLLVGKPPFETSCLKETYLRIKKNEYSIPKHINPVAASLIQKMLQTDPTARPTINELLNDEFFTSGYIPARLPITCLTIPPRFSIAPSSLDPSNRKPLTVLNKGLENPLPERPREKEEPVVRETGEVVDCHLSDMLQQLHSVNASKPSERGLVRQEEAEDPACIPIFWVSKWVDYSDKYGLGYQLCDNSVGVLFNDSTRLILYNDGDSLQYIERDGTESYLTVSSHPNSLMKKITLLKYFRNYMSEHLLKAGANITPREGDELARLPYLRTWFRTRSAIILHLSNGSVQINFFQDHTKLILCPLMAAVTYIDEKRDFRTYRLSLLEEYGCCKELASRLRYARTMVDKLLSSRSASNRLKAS
% is scaled to controls: 0 for no effect and ±100 for the full control effect; potency is read from the fitted curve at half-maximal effect.
Also: nearly all actives have a fitted effect of over 65% in size.
For max response, negative = inhibition in this document: series mostly up to about 57 µM.

First: CC(OC(=O)c1cccnc1Cl)C(=O)NC1CCCCC1 (centres undefined)
Second: O=C(OCC(=O)N1CCCCCC1)c1cccc(Cl)c1Cl
The max response, negative = inhibition of the first is higher: 1.67% for the first, -1.69% for the second.

First: COc1ccc(CC(N)c2csc(NC(=O)NC(c3ccccc3)c3ccccc3)n2)cc1 (centres undefined)
Second: COc1cccc(C(NC(C)=O)c2nc(-c3cnc4ccccc4c3)cs2)c1 (centres undefined)
The max response, negative = inhibition of the first is higher: -3.78% for the first, -4.39% for the second.

Compared with O=C(Nc1ccc(Cl)cc1)c1csc([C@H]2C[C@H](O)[C@@H](CO)O2)n1, O[C@H]1C[C@H](c2ccc(Cl)cc2)N(Cc2cccs2)C[C@@H]1n1cc(C2CC2)nn1 is higher in max response, negative = inhibition: -10.3% for the first, -4.6% for the second.

Going from C=CCn1cnc2scc(-c3ccccc3)c2c1=O to CCOC(=O)c1ccn(S(=O)(=O)c2ccc(C)cc2)c1-c1ccccc1, the max response, negative = inhibition rises from -4% to -3.65%.

Compared with C=CCn1c(=S)[nH]c2nc3c(cc2c1=O)COC(C)(C)C3, COc1cc2ccc(C(C)=O)c(O)c2cc1OC is lower in max response, negative = inhibition: 1.98% for the first, -1.98% for the second.

Compared with C[C@H](CO)N1C[C@H](C)[C@H](CN(C)C(=O)Nc2ccc3c(c2)OCO3)Oc2ncc(Br)cc2C1=O, COC(=O)C[C@@H]1C=C[C@@H](NC(=O)c2ccc3c(c2)OCO3)[C@@H](CO)O1 is higher in max response, negative = inhibition: -14.4% for the first, -2.88% for the second.

Compared with CC(C)CCC(=O)Nc1cc(S(=O)(=O)N2CCOCC2)ccc1N1CCCC1, CC(=O)NCCC(=O)Nc1cc(S(=O)(=O)N2CCOCC2)ccc1N1CCOCC1 is lower in max response, negative = inhibition: -0.0205% for the first, -0.805% for the second.

First: CCCNC(=O)C1(C)CCCN(C(=O)c2oc3ccccc3c2C)C1 (centres undefined)
Second: CCCNC(=O)C1(C)CCCN(Cc2cccc(C(F)(F)F)c2)C1 (centres undefined)
The max response, negative = inhibition of the first is lower: -5.78% for the first, -5.05% for the second.

Compared with COC(=O)c1ccc2nc(C3CCCCC3)c(Cc3cccc(F)c3)n2c1, COC(=O)c1ccc2nc(-c3ccc(Cl)cc3)c(Cc3cccc(F)c3)n2c1 is higher in max response, negative = inhibition: -6.81% for the first, 1.38% for the second.

Compared with CCCCNC(=O)C1CCC(=O)N1CCc1ccccc1 (centres undefined), O=C(Cn1cnc2c(OCc3ccccc3)ncnc21)NCCCn1ccnc1 is lower in max response, negative = inhibition: -10.6% for the first, -12.9% for the second.

First: COc1ccc(C2C3=C(CCCC3=O)N(CC(=O)O)C3=C2C(=O)CCC3)cc1
Second: COc1ccc([C@H]2N[C@]3(CCCN(CC4CCCCC4)C3=O)[C@H]3C(=O)N(C)C(=O)[C@@H]23)cc1
The max response, negative = inhibition of the first is lower: -11.9% for the first, -7.68% for the second.

Compared with CCCCC(=O)N(C)c1c(CC)nc2c(OCc3ccc(Cl)cc3Cl)cccn12, CCOC(=O)N(C)c1c(CC)nc2c(OCc3ccccc3C(=O)OC)cccn12 is lower in max response, negative = inhibition: -5.31% for the first, -14.2% for the second.

Going from COc1cccc(CN2CCC(C(=O)NC(c3ccc4c(c3)OCO4)c3ccccn3)CC2)c1 (centres undefined) to CCc1nc2ccc(C(=O)NC3CCN(Cc4ccccc4)CC3)cn2c1N(CC)CCOC, the max response, negative = inhibition falls from 1.25% to -18.3%.

Going from C[C@@H]1CC2=C(C(=O)OC(C)(C)O2)[C@@H](C2CC2)O1 to CCC1OC(C2CC2)CC2=C1C(=O)OC(C)(C)O2 (centres undefined), the max response, negative = inhibition rises from -2.71% to -2.05%.

Going from CC(C)c1ccc(NC(=O)Cn2ncc3ccccc32)cc1 to COc1ccc(NC(=O)Cn2ncn3c(cc4ccccc43)c2=O)c(OC)c1OC, the max response, negative = inhibition falls from 5.15% to -11.6%.

Going from COc1ccc(C2OC(CCc3ccccc3)Cc3[nH]c(=S)[nH]c(=O)c32)cc1 (centres undefined) to COc1ccc(NC(=O)COC(=O)C2COc3ccccc3O2)cc1 (centres undefined), the max response, negative = inhibition falls from -0.658% to -3.22%.

Going from CC(=O)Nc1cc(-c2ccccc2N(C)C)cn2c(-c3ccc(F)c(Cl)c3)cnc12 to CCc1nc2ccc(C(=O)Nc3cc(-c4ccccc4)ccc3OC)cn2c1N(CC)CC(=O)N(C)C, the max response, negative = inhibition rises from -6.53% to -4.06%.

First: COC(=O)[C@]12CCCCC=C1N(Cc1ccc3c(c1)OCO3)C(=O)[C@H](CC(=O)NCc1cccs1)C2
Second: CCCCOCCCNC(=O)C[C@@H]1C[C@@]2(C(=O)OCC)CCCC=C2N(CCC2=CCCCC2)C1=O
The max response, negative = inhibition of the first is lower: -8.01% for the first, 4% for the second.

First: COc1ccc(CC(=O)NCc2nnc(SCC(=O)Nc3nccs3)n2C)cc1
Second: COc1ccc(C(=O)NCc2nnc(SCC(=O)NC3=NCCS3)n2C)cc1
The max response, negative = inhibition of the first is higher: 3.83% for the first, -0.0324% for the second.

First: C=CCn1c(SCCOc2ccc(OC)cc2)nnc1C(NC(=O)c1ccc(OC)cc1)C(C)C (centres undefined)
Second: COc1ccc(-c2nnc(SCC(=O)Nc3cccnc3Cl)n2C)cc1
The max response, negative = inhibition of the first is lower: -13.7% for the first, -2.41% for the second.

Going from Cc1nc2c(OCC(=O)C(C)(C)C)cccn2c1N(C)Cc1cccs1 to CCc1nc2c(OCCOc3ccccc3)cccn2c1N(C)C(=O)c1cccs1, the max response, negative = inhibition rises from -10% to -1.33%.

First: COc1ccccc1C(=O)Nc1ccc(C)c(S(=O)(=O)N2CCCCC2)c1
Second: CCOC(=O)C1CCN(CC(=O)Nc2ccc(OC)c(S(=O)(=O)N3CCCCC3)c2)CC1
The max response, negative = inhibition of the first is lower: -5.05% for the first, 3.48% for the second.

Compared with CC(=O)c1cccc(NC(=O)C2COc3ccccc3O2)c1 (centres undefined), C[C@H]1NS(=O)(=O)c2cc(Cl)ccc2O[C@@H]1c1ccccc1 is lower in max response, negative = inhibition: 2.4% for the first, -5.69% for the second.

Compared with COc1ccc(S(=O)(=O)NCC(=O)NCc2cc(=O)n(C)c(=O)n2C)cc1F, COC(=O)C1=CN(C)C=C(C(=O)OC)C1c1ccc(Cl)cc1Cl is higher in max response, negative = inhibition: -15.2% for the first, 2.45% for the second.

Compared with Cc1ccc(C(=O)NCC(=O)NC2CC2)cc1, COc1ccc(C(=O)NCC(=O)N/N=C/c2cccnc2)cc1 is higher in max response, negative = inhibition: -13.7% for the first, -5.97% for the second.

First: O=C(O)c1ccccc1Cc1ccc(F)c2ccccc12
Second: CCOC(=O)c1ccc(Nc2cc3ccccc3c(=O)[nH]2)cc1
The max response, negative = inhibition of the first is higher: -10.5% for the first, -11.1% for the second.

Compared with CN1OC[C@@H]2CN(C(=O)c3cccnc3)[C@H](c3ccc(N4CCCCC4)cc3)C[C@@H]21, O=C(Nc1ccc(N2CCCCC2)cc1)c1cc(S(=O)(=O)N2CCOCC2)ccc1F is higher in max response, negative = inhibition: -6.62% for the first, 1.97% for the second.

First: COc1ccc(NC(=O)C2(C)Cc3c(-c4ccc(C(N)=O)cc4)ccnc3O2)cc1 (centres undefined)
Second: CCOC(=O)C1=C(C)Nc2sc(C(=O)c3ccc(Br)cc3)c(N)c2C1c1ccc(C(=O)OC)cc1 (centres undefined)
The max response, negative = inhibition of the first is lower: -13.3% for the first, 3.24% for the second.

Compared with CCN1C(=O)[C@H]2[C@@H](c3ccc(C(F)(F)F)cc3)N[C@]3(CCCN(Cc4ccc(Br)cc4)C3=O)[C@H]2C1=O, O=C(NCc1ccc(F)cc1)c1cc(C2CCCCN2C(=O)c2cccs2)on1 (centres undefined) is higher in max response, negative = inhibition: -8.24% for the first, -1.47% for the second.

First: O=C(CN1C(=O)NC2(CCc3ccccc32)C1=O)NC1CCCCC1 (centres undefined)
Second: CC1(C)OC(=O)C2=C(C[C@@H](C3CCCCC3)O[C@@H]2c2ccc(Cl)cc2)O1
The max response, negative = inhibition of the first is higher: 2.51% for the first, -3.8% for the second.

Compared with CCOC(=O)C1CCN(C(=O)c2ccc3c(=O)n4nc(Nc5ccccc5CC)sc4nc3c2)CC1, O=C(COC(=O)c1ccc(S(=O)(=O)N2CCCCCC2)cc1)Nc1ccccc1C(F)(F)F is higher in max response, negative = inhibition: -1.87% for the first, -1.71% for the second.

Going from Nc1ccc2c(c1)C(O)c1ccc(Cl)cc1-2 (centres undefined) to CC(=O)Nc1ccc(S(=O)(=O)Nc2ccc(N3CCCCC3)cc2)cc1, the max response, negative = inhibition rises from -6.61% to -2.92%.

Going from CC(CNC(=O)Cn1cnc2c(OCc3ccccc3)ncnc21)c1ccccc1 (centres undefined) to CCn1c(SCC(=O)N/N=C/c2ccncc2)nc2ccccc21, the max response, negative = inhibition rises from -8.63% to -2.87%.

First: COc1cc(NC(=O)c2cc(-c3ccc(F)cc3OC(C)C)n[nH]2)cc(OC)c1OC
Second: COc1cccc(NC(=O)c2nn(C34CC5CC(CC(C5)C3)C4)cc2[N+](=O)[O-])c1
The max response, negative = inhibition of the first is lower: -10.2% for the first, 1.45% for the second.

First: O=S(=O)(c1cccc(C(F)(F)F)c1)N1c2ccccc2-n2cccc2C1c1cccnc1 (centres undefined)
Second: O=C1CC(N2CCN(c3ccc(F)cc3)CC2)C(=O)N1c1ccccc1 (centres undefined)
The max response, negative = inhibition of the first is higher: 4.88% for the first, -2.61% for the second.

First: CCOc1ccccc1NC(=O)c1cc(S(=O)(=O)N2CCC3(CC2)OCCO3)ccc1F
Second: C=CCN1CCN(c2ccncc2S(=O)(=O)N2CCN(C)CC2)CC1
The max response, negative = inhibition of the first is higher: -1.47% for the first, -10.5% for the second.

For CC1CCN(C(=O)CSc2nnc(-c3ccco3)n2N)CC1, the max response, negative = inhibition was -0.744%.

For C=CCn1c(=S)[nH]c2scc(-c3ccco3)c2c1=O, the Potency was 26.7 µM (active).
COCCNC(=S)Nc1cc(S(=O)(=O)N2CCOCC2)ccc1N1CCCCC1 was tested, and the Potency was 2.99 µM (active).
In the case of CCCCN1C(=O)CCC(C(=O)O)C1c1ccc(OC)cc1 (centres undefined), the Potency was 26.7 µM (active).
In the case of CCc1ccc(NC(=O)Cn2ncn3c(cc4ccccc43)c2=O)cc1, the Potency was 15 µM (active).
COc1ccc(C(=O)NCc2nnc(SCCOc3ccccc3)n2C)cc1 was tested, and the Potency was 16.8 µM (active).
COc1ccc(CC(=O)NCc2nnc(SCC(=O)Nc3ncc(C)s3)n2C)cc1 was tested, and the Potency was 13.4 µM (active).
With COc1ccc(NC(=O)C2=NNC(=O)CC2)cc1S(=O)(=O)N1CCCCC1 the Potency was 16.8 µM (active).
For O=C(Nc1nc(-c2ccncc2)cs1)C1COc2ccccc2O1 (centres undefined), the Potency was 3.36 µM (active).
For Cc1ccc(C(=O)NCC(=O)NCc2cc(=O)n(C)c(=O)n2C)cc1, the Potency was 26.7 µM (active).
For CCOC(=O)c1sc(=S)n2c1[nH]c(=O)c1ccc(C(=O)OC)cc12, the Potency was 6.7 µM (active).
In the case of NC(=O)C1(C(N)=O)OC1c1ccc(Cl)cc1Cl (centres undefined), the Potency was 16.8 µM (active).
O=C(Cn1cnc2c(OCc3ccccc3)ncnc21)NCc1nc2ccccc2[nH]1 was tested, and the Potency was 21.2 µM (active).
Cc1nc([N+](=O)[O-])nn1C12CC3CC(CC(Br)(C3)C1)C2 was tested, and the Potency was 4.74 µM (active).
With Cc1cccc(NC(=O)c2cc(S(=O)(=O)N3CCC4(CC3)OCCO4)ccc2F)c1 the Potency was 26.7 µM (active).
With O=C1C=CC(=O)N1c1ccc(N2CCCCC2)cc1 the Potency was 3.36 µM (active).
O=C(CSc1cccc2cccnc12)N/N=C/c1cccnc1 was tested, and the Potency was 7.52 µM (active).
